Laboratory results as given in PubChem BioAssay AID1159580 (chemical genetic matrix, 2015).
About 2,000 (36%) of roughly 5,500 compounds were called active. Roughly 18% stayed inconclusive and do not appear here. No stated cut-off is given here; in the data, active means normalized growth mostly below about 0.91 (no sharp cut-off); inconclusive means no clear call, values can overlap the other calls; inactive means mostly above about 0.92. Some of the results follow.

Test: chemical genetic growth profiling, strain panel (AID 1159580);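 further: tested at 20 µM; growth read once vehicle control cultures reached saturation at 30 °C; 1 = growth at the plate median or of vehicle wells; lower values mean less growth of the strain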
Conditions: growth OD

Measured: normalized growth

CN[C@@H](C)[C@@H](O)c1ccccc1
inactive: S. cerevisiae deletion strains, locus YKL068W, hits give low values 0.978 | S. cerevisiae deletion strains, locus YKL085W, strain MDH1 (second series), hits give low values 0.992 | S. cerevisiae deletion strains, locus YKL085W, strain MDH1, hits give low values 0.992 | S. cerevisiae deletion strains, locus YKL160W, strain elf1, hits give low values 0.968 | S. cerevisiae deletion strains, locus YKL190W, strain CNB1, hits give low values 0.998 | S. cerevisiae deletion strains, locus YKR001C, strain vps1, hits give low values 0.978 | S. cerevisiae deletion strains, locus YKR026C, strain gcn3, hits give low values 0.994 | S. cerevisiae deletion strains, locus YKR091W, strain srl3, hits give low values 1 | S. cerevisiae deletion strains, locus YLL001W, strain dnm1, hits give low values 1.01 | S. cerevisiae deletion strains, locus YLL026W, hits give low values 1.01 | S. cerevisiae deletion strains, locus YLL041C, strain sdh2, hits give low values 1 | S. cerevisiae deletion strains, locus YLR027C, strain aat2, hits give low values 1 | S. cerevisiae deletion strains, locus YLR039C, strain RIC1, hits give low values 0.966 | S. cerevisiae deletion strains, locus YLR058C, strain SHM2, hits give low values 0.988 | S. cerevisiae deletion strains, locus YLR102C, strain apc9, hits give low values 0.99 | S. cerevisiae deletion strains, locus YLR113W, strain HOG1, hits give low values 0.984 | S. cerevisiae deletion strains, locus YLR221C, strain rsa3, hits give low values 0.994 | S. cerevisiae deletion strains, locus YLR258W, strain gsy2, hits give low values 0.981 | S. cerevisiae deletion strains, locus YLR262C, strain YPT6 (second series), hits give low values 1.01 | S. cerevisiae deletion strains, locus YLR262C, strain YPT6, hits give low values 0.914 | S. cerevisiae deletion strains, locus YLR268W, strain sec22, hits give low values 0.983 | S. cerevisiae deletion strains, locus YLR320W, strain mms22, hits give low values 0.985 | S. cerevisiae deletion strains, locus YLR330W, strain CHS5, hits give low values 0.987 | S. cerevisiae deletion strains, locus YLR342W, strain FKS1 (second series), hits give low values 0.99 | S. cerevisiae deletion strains, locus YLR342W, strain FKS1, hits give low values 1.01 | S. cerevisiae deletion strains, locus YLR357W, strain rsc2, hits give low values 0.972 | S. cerevisiae deletion strains, locus YLR370C, strain arc18, hits give low values 0.982 | S. cerevisiae deletion strains, locus YLR371W, strain rom2, hits give low values 0.981 | S. cerevisiae deletion strains, locus YLR384C, strain iki3, hits give low values 0.993 | S. cerevisiae deletion strains, locus YLR418C, strain cdc73, hits give low values 1.02 | S. cerevisiae deletion strains, locus YML016C, strain PPZ1, hits give low values 0.987 | S. cerevisiae deletion strains, locus YML032C, strain rad52, hits give low values 0.979 | S. cerevisiae deletion strains, locus YML120C, strain ndi1, hits give low values 1.01 | S. cerevisiae deletion strains, locus YML124C, strain tub3, hits give low values 0.99 | S. cerevisiae deletion strains, locus YMR058W, strain fet3, hits give low values 1.01 | S. cerevisiae deletion strains, locus YMR078C, strain ctf18, hits give low values 0.985 | S. cerevisiae deletion strains, locus YMR125W, strain sto1, hits give low values 0.985 | S. cerevisiae deletion strains, locus YMR129W, hits give low values 0.976 | S. cerevisiae deletion strains, locus YMR205C, strain PFK2, hits give low values 0.984 | S. cerevisiae deletion strains, locus YMR223W, strain ubp8, hits give low values 0.985 | S. cerevisiae deletion strains, locus YMR231W, strain pep5, hits give low values 0.998 | S. cerevisiae deletion strains, locus YMR263W, strain SAP30, hits give low values 1.01 | S. cerevisiae deletion strains, locus YMR307W, strain GAS1, hits give low values 0.881 | S. cerevisiae deletion strains, locus YNL067W, strain RPL9B, hits give low values 1.04 | S. cerevisiae deletion strains, locus YNL071W, strain lat1, hits give low values 1.01 | S. cerevisiae deletion strains, locus YNL183C, strain NPR1, hits give low values 0.978 | S. cerevisiae deletion strains, locus YNL209W, strain ssb2, hits give low values 0.978 | S. cerevisiae deletion strains, locus YNL233W, strain BNI4, hits give low values 1.05 | S. cerevisiae deletion strains, locus YNL248C, strain rpa49, hits give low values 0.986 | S. cerevisiae deletion strains, locus YNL250W, strain rad50, hits give low values 0.99 | S. cerevisiae deletion strains, locus YNL271C, strain bni1, hits give low values 0.976 | S. cerevisiae deletion strains, locus YNL298W, strain CLA4, hits give low values 0.97 | S. cerevisiae deletion strains, locus YNL307C, strain MCK1, hits give low values 0.992 | S. cerevisiae deletion strains, locus YNL322C, strain KRE1 (second series), hits give low values 0.977 | S. cerevisiae deletion strains, locus YNR049C, strain mso1, hits give low values 0.998 | S. cerevisiae deletion strains, locus YNR052C, strain pop2, hits give low values 0.997 | S. cerevisiae deletion strains, locus YOL006C, strain TOP1, hits give low values 1.07 | S. cerevisiae deletion strains, locus YOL012C, strain htz1 1.99 | S. cerevisiae deletion strains, locus YOL147C, strain pex11, hits give low values 0.993 | S. cerevisiae deletion strains, locus YOR001W, strain rrp6, hits give low values 0.997 | S. cerevisiae deletion strains, locus YOR061W, strain CKA2, hits give low values 0.971 | S. cerevisiae deletion strains, locus YOR069W, strain VPS5, hits give low values 0.986 | S. cerevisiae deletion strains, locus YOR070C, strain gyp1, hits give low values 0.984 | S. cerevisiae deletion strains, locus YOR080W, strain dia2, hits give low values 0.994 | S. cerevisiae deletion strains, locus YOR083W, strain WHI5, hits give low values 0.961 | S. cerevisiae deletion strains, locus YOR106W, strain vam3, hits give low values 1.01 | S. cerevisiae deletion strains, locus YOR136W, strain idh2, hits give low values 0.991 | S. cerevisiae deletion strains, locus YOR144C, strain elg1, hits give low values 0.987 | S. cerevisiae deletion strains, locus YOR184W, strain ser1, hits give low values 0.987 | S. cerevisiae deletion strains, locus YOR231W, strain MKK1, hits give low values 0.98 | S. cerevisiae deletion strains, locus YOR265W, strain rbl2, hits give low values 1 | S. cerevisiae deletion strains, locus YOR270C, strain vph1, hits give low values 1.04 | S. cerevisiae deletion strains, locus YOR290C, strain snf2, hits give low values 0.972 | S. cerevisiae deletion strains, locus YOR316C, strain cot1, hits give low values 0.986 | S. cerevisiae deletion strains, locus YPL051W, strain arl3, hits give low values 0.99 | S. cerevisiae deletion strains, locus YPL078C, strain atp4, hits give low values 1.02 | S. cerevisiae deletion strains, locus YPL106C, strain sse1, hits give low values 0.937 | S. cerevisiae deletion strains, locus YPL240C, strain hsp82, hits give low values 0.993 | S. cerevisiae deletion strains, locus YPL241C, strain CIN2, hits give low values 0.979 | S. cerevisiae deletion strains, locus YPL256C, strain CLN2, hits give low values 1.03 | S. cerevisiae deletion strains, locus YPR119W, strain clb2, hits give low values 0.983 | S. cerevisiae deletion strains, locus YPR141C, strain kar3, hits give low values 0.989 | S. cerevisiae deletion strains, locus YPR163C, strain tif3, hits give low values 0.989 | S. cerevisiae deletion strains, locus YPR167C, strain met16, hits give low values 0.988 | S. cerevisiae deletion strains, strain wtn01, hits give low values 1 | S. cerevisiae strains, strain wild type, hits give low values 0.987
